Source: PubChem BioAssay (University of Pittsburgh Molecular Library Screening Center)
HIV RNase H inh-1: HIV-1 RT RNase H inhibitors, primary screen, biochemical, fluorescence. Gag-Pol polyprotein (Human immunodeficiency virus type 1 group M subtype B (isolate …. inhibition, % at 10 µM. RT-RNase H RNA/DNA duplex cleavage. hit rate 1.9% among 65,000. AID 565, 2006; in the data active means inhibition above about 50%
HIV RNase H inh-2: HIV-1 RT RNase H inhibitors, retest, confirmation, biochemical; inhibition, % at 10 µM; Recombinant RT RNase H, fluorescent RNA/DNA duplex cleavage; hit rate 39% among 1,000; shares compounds with HIV RNase H inh-1; AID 651, 2007; in the data active means inhibition above about 48%; inconclusive means no clear call, values can overlap the other calls
Active calls of the source: *; ? = inconclusive. The sample as a whole holds a higher share of hits than the screen did.

SMILES	HIV RNase H inh-1	others
Cc1ccc2oc(-c3ccc(NC(=O)c4cccnc4)cc3)nc2c1	-1.2
Cc1ccc2oc(=O)c3cnn(CC(=O)NC4CCN(Cc5ccccc5)CC4)c3c2c1	-12.2
O=C(C1CCN(S(=O)(=O)c2cccs2)CC1)N1CCc2ccccc2C1	-14.8
COc1ccc(C(=O)Nc2nnc(Cc3cccs3)s2)cc1OC	4.2
CC(c1ccccc1)n1cc(C(=O)NCc2ccccn2)nn1 (stereo not given)	-10.7
Cc1ccc(-n2c(N)c(C(N)=O)sc2=S)cc1	94.5*	HIV RNase H inh-2=64.4*
CCC(C)(C)NC(=O)C(c1ccc(F)cc1)N(Cc1ccco1)C(=O)c1cnccn1 (stereo not given)	3.1
CCCCC(=O)Nc1ccc(Cl)cn1	-9.3
Cc1ccc(Cn2nnc3c(=O)n(Cc4ccccc4C)cnc32)cc1	-16.4
Cc1noc(C)c1S(=O)(=O)N(CCc1ccccc1)Cc1ccccc1	34.7
Brc1ccccc1-c1nnc2sc(Cc3ccccc3)nn12	-108.4
Cc1[nH]c2ccccc2c1C(=O)CN1CCCCC1CCO (stereo not given)	-4.6
O=C(NCc1ccco1)c1cc2ccccc2o1	-12.2
Cc1cccc(C)c1-n1nnnc1S(=O)(=O)Cc1ccccc1Cl	-56.9
Cc1cc(C)n2nc(Nc3ccccc3)cc2n1	30.4
C=CCn1c(COc2ccc(CC)cc2)nnc1SCC(=O)N(C)C1CCS(=O)(=O)C1 (stereo not given)	1.6
O=C(Nc1ccccc1C(=O)N1CCCC1)c1cccc(S(=O)(=O)N2CCCCCC2)c1	-5.0
Cn1c(=O)c2c(nc3sccn32)n(C)c1=O	1.8
CCCOc1ccc([C@@H]2C3CN(C(=O)OCC)CC=C3C(C#N)=C(N)C2(C#N)C#N)cc1OC (stereo not given in full)	70.4*	HIV RNase H inh-2=19.3
N#Cc1c(NC(=O)c2ccc(Cn3cc(Br)cn3)o2)sc2c1CCCCCC2	88.5*	HIV RNase H inh-2=61.5*
O=C(Cc1cccs1)N(Cc1ccco1)C1(C(=O)NC2CCCC2)CCCCC1	0.6
O=C(COC(=O)C1CCCCC1C(=O)N1CCc2ccccc21)NCc1ccco1 (stereo not given)	23.6
COc1ccc(C(=O)COC(=O)CCN=C2NS(=O)(=O)c3ccccc32)cc1OC	-9.9
Cc1cc(=O)[nH]c(SCC(=O)NCc2ccco2)n1	9.0
N#CCCN1CCN(C(=S)c2ccc(-c3cccc(Cl)c3)o2)CC1	-4.1
SMILES	HIV RNase H inh-1	others
Cc1ccc(NC(=O)CSc2nnc(-c3ccco3)c(-c3ccco3)n2)cc1	96.8*	HIV RNase H inh-2=27.7
CCOC(=O)NC(NC(=O)OCC)C(=O)c1ccc(F)cc1	-4.6
Cc1ccc(CSc2nc3c(c(=O)[nH]2)CCC3)cc1	-26.2
CCOC(=O)c1cc2cc(F)ccc2nc1C	-7.2
Cc1ccc(/C=c2/sc3nnc(-c4ccccc4Cl)n3c2=O)o1	18.6
Cn1c(CNC(=O)Nc2ccccc2)nnc1SCc1ccccc1	0.1
O=C(COC(=O)c1ccc(S(=O)(=O)N2CCOCC2)cc1)Nc1nc(-c2ccccc2)cs1	-2.9
O=C(Nc1nnc(-c2ccccc2)o1)c1ccc(Cl)cc1	1.1
O=C(Nc1ccccc1-c1nc2ccccc2o1)c1ccc2c(c1)OCCO2	0.5
COc1ccc2ccccc2c1C1CC(=O)N2CN(C)CSC2=C1C#N (stereo not given)	68.1*	HIV RNase H inh-2=10.8
Cc1ccc2c(SCC(=O)NCc3ccco3)nc(-c3ccc(F)cc3)nc2c1	75.1*	HIV RNase H inh-2=54.8*
O=C(CSc1nc2c([nH]c3ccccc32)c(=O)n1-c1cccc(Cl)c1)N1CCOCC1	78.3*	HIV RNase H inh-2=66.7*
Cn1c(=O)c2c(SCc3cccc(C(F)(F)F)c3)nc(-c3ccco3)nc2n(C)c1=O	37.5
CCOC(=O)c1c(NC(=O)c2cc(C3CC3)on2)sc2c1CCCC2	84.5*	HIV RNase H inh-2=94.1*
COc1ccccc1N1CCN(C(=O)Cn2nc(C(F)(F)F)c3c2CCC3)CC1	-0.5
OCCN(CCO)c1ncnc2c1sc1nc(N3CCOCC3)c3c(c12)CCCC3	-44.0
Cc1ccc(CNC(=O)CN(C)S(=O)(=O)c2cccc3cccnc23)cc1	-33.8
Cc1ccc(C(=O)CSc2nc3cc(S(=O)(=O)N4CCOCC4)ccc3o2)cc1	72.4*	HIV RNase H inh-2=22.6
COc1ccc(C2=NO[C@@H]3C(=O)N(c4ccc(C)cc4C)C(=O)[C@H]23)cc1OC	54.3*	HIV RNase H inh-2=-7.5
c1ccc(OCc2nn3c(-c4ccncc4)nnc3s2)cc1	-18.6
COc1cc(C2C3CN(C)CC=C3C(C#N)=C(N)C2(C#N)C#N)ccc1OC(C)C (stereo not given)	1.3
COC(=O)c1ccccc1NC(=O)c1sc(=S)n(C)c1N	86.7*	HIV RNase H inh-2=73.6*
CN1CCCN(C(=O)Cc2c(Cl)cccc2Cl)c2nc3ccccc3nc21	-1.4
CCn1c(=O)cc(SCC(=O)N2CCOCC2)c2ccccc21	-28.2
Cc1nnc(NC(=O)C2CCCO2)s1 (stereo not given)	32.3
SMILES	HIV RNase H inh-1	others
NC(=O)c1cnccn1	-5.1
c1cc(CSc2nnc(-c3ccc4c(c3)OCO4)o2)ccn1	8.1
CCN(CC)C1=CC(=O)OC12CCCCC2	54.7*	HIV RNase H inh-2=65.0*
COc1ccc2ccc(Oc3ncccn3)cc2c1	-5.7
CC(=O)Nc1ccc2nc(-c3cccs3)[nH]c2c1	-0.7
Cn1cnnc1SCC(=O)Nc1ccccc1	-4.6
O=C(Cn1c(=O)oc2cc(S(=O)(=O)N3CCCCCC3)ccc21)NC1CCCCCCC1	25.7
COc1cccc(-c2nc(-c3ccc(NC(=O)Cc4ccccc4OC)cc3)no2)c1	13.3
O=C(c1cccc2cccc(O)c12)N1CCCCC1	1.4
COc1ccc(C2CC(c3cccc(OC)c3OC)n3nnnc3N2)cc1 (stereo not given)	-4.0
O=C(Cc1cccs1)Nc1nnc(CCc2ccccc2)s1	-6.9
CC(C)(C)c1ccc(SCC(N)=O)cc1	-12.1
CCc1ccccc1NC(=O)c1cc(C2CC2)on1	-3.5
O=c1[nH]c2cc3c(cc2cc1C(c1nnnn1C1CCCC1)N1CCSCC1)OCCO3 (stereo not given)	60.6*	HIV RNase H inh-2=31.9
COC(=O)Nc1nnc(-c2ccncc2)s1	66.8*	HIV RNase H inh-2=?
CCn1c(N)c(C(=O)NCCCOC)sc1=S	-8.7
CC1(C)CC(=O)C2=C(C1)OC(N)=C(C#N)C2CCc1ccccc1 (stereo not given)	-3.1
O=C(Cn1c(=O)oc2cc(S(=O)(=O)N3CCCC3)ccc21)Nc1ccc(C(F)(F)F)cc1	39.7
COc1ccc(S(=O)(=O)N2CCC(C(=O)NCc3ccccn3)CC2)cc1C	-18.5
CCc1cccc(C)c1NC(=O)C1=C(C(=O)O)CCCC1	-13.0
COc1ccc(NC(=O)c2oc3ccccc3c2NC(=O)c2ccco2)c(OC)c1	8.2
CC1(c2ccc3c(c2)OCO3)NC(=O)N(CC(=O)Nc2ccc(N3CCOCC3)cc2)C1=O (stereo not given)	2.0
COc1cc(OC)cc(C(=O)N2c3ccc(F)cc3CCC2C)c1 (stereo not given)	-5.4
Cc1cnn(-c2ccc3nnc(-c4ccc(Br)cc4)n3n2)c1	11.2
COc1cccc(NC(=O)Cn2c(SCC(=O)N3CCOCC3)nc3ccccc32)c1	5.1
Cc1nn(Cc2ccc(Cl)cc2)c(C)c1NC(=O)c1cc(-c2ccco2)on1	-43.5
